# Source: PubChem BioAssay (NCATS)
# Inconclusive results are not listed. Unmarked numbers belong to inactive results. Calls of active or inactive are those of the source. The call rests on the fitted dose curve; in most records, active means well fitted cell-killing curve with a large enough effect; inconclusive means small, poorly fitted or top-dose-only effect, or effect the other way; inactive means flat fitted curve, though single readings scatter.
# Tested on: HeLa
# Assay: Primary qHTS to identify gynecologic anti-cancer compounds using libraries of approved drugs and bioactive compounds (AID 1345084); further: nearly all actives have a fitted effect of over 55% in size
# Settings: Gynecologic cancer cell panel viability, ATPlite luminescence, 48 h; series mostly up to 57.5 µM; activity change, negative = cytotoxicity: at the top concentration
# Procedure, shortened: (§1)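 Measured: luminescence after ATPlite addition (15 min, RT). Exposure: 48 h, 37 C, 5% CO2.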
# On the % scale 0 is the no-effect control and ±100 the full control effect; potency means the concentration at half of the fitted maximal effect.
Compound,"activity change, negative = cytotoxicity",Potency
CN1CCC2=C(C1)c1ccccc1Cc1ccccc12,-0.979%,–
C=C(C)C(=O)O[C@H]1[C@@H]2[C@H](C)C(=O)O[C@@H]2C[C@@H](C)[C@@H]2C=CC(=O)[C@]21C,-20% [at 38.5 µM],–
CCN1C[C@]2(COC)CC[C@H](O)[C@@]34C5C[C@@H]6[C@@H](OC)C[C@@](OC(C)=O)(C5[C@@H]6OC(C)=O)[C@H]([C@H](OC)C23)[C@@H]14 (some centres not stated),-1.14% [at 25.3 µM],–
CC(C)[C@H](NC(=O)c1nn(Cc2ccc(F)cc2)c2ccccc12)C(N)=O,-0.241%,–
Cc1ccc2c(c1)[C@H]1CN(C)CC[C@H]1N2C(=O)CSc1nnnn1-c1ccc(Cl)cc1,-2.21%,–
C[C@]12CC[C@H](O)C[C@@H]1CC[C@@H]1[C@@H]2CC[C@]2(C)C(=O)CC[C@@H]12,-22.6%,–
CC(=O)OC[C@]12[C@H](OC(C)=O)C(=O)[C@@H]3[C@@H](O)[C@@]14O[C@@]3(C)COC(=O)c1cccnc1[C@@H](C)[C@H](C)C(=O)O[C@@H]([C@H](OC(C)=O)[C@@H]2OC(C)=O)[C@]4(C)O,19.4% [at 25.3 µM],–
C#C[C@]1(O)CC[C@H]2[C@@H]3CC[C@H]4Cc5nc6nc7ccccc7n6cc5C[C@]4(C)[C@H]3CC[C@@]21C,-11.4%,–
CN1C(=O)N(c2ccc(C#N)c(C(F)(F)F)c2)C(=O)[C@@]1(CO)c1ccccc1,4.98%,–
CCCCCn1cc(C(=O)Oc2cccc3cccnc23)c2ccccc21,-1.44%,–
COc1cc(O)c2c(c1)CCC[C@@H](O)[C@H](O)C(=O)/C=C\C[C@H](C)OC2=O,-2.6% [at 38.5 µM],–
COC(=O)C12C(=O)C(C)(O)C(=O)C1(C)C(C)=CC1C34CCC(OC3=O)C(C)(C)C4CCC12C (configuration not stated),-16.3% [at 25.3 µM],–
CN1Cc2c(ccc3c2OCO3)[C@@H]2[C@H]1c1cc3c(cc1C[C@@H]2O)OCO3,–,3.16 µM (active)

# Tested on: Hek293T
# Assay: as above
# Settings: Gynecologic cancer cell panel viability, ATPlite luminescence, 48 h, control line for the selectivity index; series mostly up to 57.5 µM; activity change, negative = cytotoxicity: at the top concentration
# Procedure, shortened: as §1
Compound,"activity change, negative = cytotoxicity",Potency
CN(Cc1cccc(-c2ccncc2)c1)C(=O)Oc1ccc(-c2ccc(C(N)=O)cc2)cc1,0.175%,–
CN(C(=O)C(c1ccccc1)c1ccccc1)[C@H](CN1CC[C@H](O)C1)c1ccccc1,-6.69%,–
C/C=C(\C)C(=O)OC1CC2C(CC=C3CC(OC4CC(OC)C(OC5CC(OC)C(OC6CC(OC)C(OC7CC(OC)C(O)C(C)O7)C(C)O6)C(C)O5)C(C)O4)CCC32C)C2(O)CCC(C(C)=O)C12C (configuration not stated),-2.97% [at 11.6 µM],–
CN=C(NS(=O)(=O)c1ccc(Cl)cc1)N1C[C@H](c2ccccc2)C(c2ccc(Cl)cc2)=N1,2.66%,–
COC1CC(O[C@H]2CC[C@@]3(C)C(CCC4C3CC[C@]3(C)C(C5=CC(=O)OC5)CCC43O)C2)OC(C)C1OC1OC(COC2OC(CO)C(O)C(O)C2O)C(O)C(O)C1O (some centres not stated),–,3.55 µM (active)
C[C@@H]1O[C@@H](OC2CCC3(C=O)C(CCC4C3CCC3(C)C(C5=CC(=O)OC5)C(O)CC43O)C2)[C@H](O)[C@H](O)[C@H]1O[C@@H]1O[C@H](CO)[C@@H](O)[C@H](O)[C@H]1O (some centres not stated),–,10 µM (active)
Cc1c(N[C@@H](c2nnc(-c3ccc(C#N)cc3)o2)[C@H](C)O)ccc(C#N)c1Cl,-4.59%,–
CC12CCC3C(C1)c1c(cc(O)c(C(=O)c4ccccc4)c1OC3(C)C)O2 (configuration not stated),-23.4% [at 38.5 µM],–
CN1C(=O)[C@@H](Cc2c[nH]c3ccccc23)N=C(c2ccccc2F)c2ccccc21,2.43%,–
c1ccc([C@@H]2C[C@H]2NC2CCNCC2)cc1,-10.7%,–
C=C1C2(C)CC3C(C)(O)C4=CC(=O)OC(C)(C)C4=CCC3(C)C13C(=O)OC(C)C3(O)C2=O (configuration not stated),-0.164% [at 25.3 µM],–
CN(C)[C@@H]1C(=O)C(C(N)=O)=C(O)[C@@]2(O)C(=O)C3=C(O)c4c(O)ccc(Cl)c4[C@@](C)(O)C3C[C@@H]12 (some centres not stated),10.1%,–
CC(=O)O[C@H]1C[C@]2(O)[C@@H]3CC[C@@H]4C[C@@H](O)CC[C@]4(C)[C@H]3CC[C@]2(C)[C@H]1c1ccc(=O)oc1,–,0.0891 µM (active)
CN1CCC2=C(C1)c1ccccc1Cc1ccccc12,3.45%,–
C=C(C)C(=O)O[C@H]1[C@@H]2[C@H](C)C(=O)O[C@@H]2C[C@@H](C)[C@@H]2C=CC(=O)[C@]21C,–,5.62 µM (active)
CCOc1ccc(Oc2ccc(OCc3cc(F)ccc3F)cc2)c(N)c1,-25.9%,–
CCN1C[C@]2(COC)CC[C@H](O)[C@@]34C5C[C@@H]6[C@@H](OC)C[C@@](OC(C)=O)(C5[C@@H]6OC(C)=O)[C@H]([C@H](OC)C23)[C@@H]14 (some centres not stated),-5.22% [at 25.3 µM],–
CC(C)[C@H](NC(=O)c1nn(Cc2ccc(F)cc2)c2ccccc12)C(N)=O,13%,–
CCCN(CCC)[C@@H]1CCc2ccc3[nH]c(C#N)cc3c2C1,4.04%,–
Cc1ccc2c(c1)[C@H]1CN(C)CC[C@H]1N2C(=O)CSc1nnnn1-c1ccc(Cl)cc1,6.34%,–
C[C@]12CC[C@H](O)C[C@@H]1CC[C@@H]1[C@@H]2CC[C@]2(C)C(=O)CC[C@@H]12,-0.87%,–
CC(=O)OC[C@]12[C@H](OC(C)=O)C(=O)[C@@H]3[C@@H](O)[C@@]14O[C@@]3(C)COC(=O)c1cccnc1[C@@H](C)[C@H](C)C(=O)O[C@@H]([C@H](OC(C)=O)[C@@H]2OC(C)=O)[C@]4(C)O,3.58% [at 25.3 µM],–
C#C[C@]1(O)CC[C@H]2[C@@H]3CC[C@H]4Cc5nc6nc7ccccc7n6cc5C[C@]4(C)[C@H]3CC[C@@]21C,-26.5%,–
CN1C(=O)N(c2ccc(C#N)c(C(F)(F)F)c2)C(=O)[C@@]1(CO)c1ccccc1,12.7%,–
CCCCCn1cc(C(=O)Oc2cccc3cccnc23)c2ccccc21,6.37%,–
COc1cc(O)c2c(c1)CCC[C@@H](O)[C@H](O)C(=O)/C=C\C[C@H](C)OC2=O,–,11.2 µM (active)
C[C@]12CC[C@H](O)C[C@@]1(O)CC[C@@H]1[C@@H]2CC[C@]2(C)[C@@H](c3ccc(=O)oc3)CC[C@]12O,-12.4%,–
COC(=O)C12C(=O)C(C)(O)C(=O)C1(C)C(C)=CC1C34CCC(OC3=O)C(C)(C)C4CCC12C (configuration not stated),-0.19% [at 25.3 µM],–
CC1=CC2OC3CC(O)[C@](C)([C@@]2(C)C(O)C1=O)[C@]31CO1 (some centres not stated),–,3.16 µM (active)
